Data reported in article PMC10726135, “HNF4α isoforms regulate the circadian balance between carbohydrate and lipid metabolism in the liver”.
Whole data set: some 18,000 sequences, median “log2 normalized intensity” near 0.39, cut for the highest 2% near 6.6. What follows is part of a selection rich in the highest values, with near analogues and random picks from the rest.

Target: T1, HNF4alpha2 (COS-7 nuclear extract) (Homo sapiens, UniProt P41235 1-474)
T1 sequence: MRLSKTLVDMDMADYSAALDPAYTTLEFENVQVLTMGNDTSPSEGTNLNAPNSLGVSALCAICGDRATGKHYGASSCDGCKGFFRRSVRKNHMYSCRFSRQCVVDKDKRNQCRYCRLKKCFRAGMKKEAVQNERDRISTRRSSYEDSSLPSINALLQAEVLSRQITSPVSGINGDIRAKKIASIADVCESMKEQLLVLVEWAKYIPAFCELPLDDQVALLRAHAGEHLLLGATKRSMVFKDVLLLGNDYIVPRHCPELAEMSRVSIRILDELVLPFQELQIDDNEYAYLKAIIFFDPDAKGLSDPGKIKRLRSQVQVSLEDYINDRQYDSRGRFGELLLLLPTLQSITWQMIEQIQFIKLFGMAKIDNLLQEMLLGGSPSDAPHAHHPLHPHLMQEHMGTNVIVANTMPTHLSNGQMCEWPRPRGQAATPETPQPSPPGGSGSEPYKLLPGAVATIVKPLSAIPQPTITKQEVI
Assay: protein-binding microarray; COS-7 nuclear extract on double-stranded Agilent 4x180k PBM; binding buffer, salt, pH and temperature not given in the material; high values mean tight binding
Details: chain copies: 2; label: 3' end of strand 1 on the slide; dsDNA, one strand shown
In short: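 The binding signal is Agilent software's gProcessedSignal after background correction and normalization. Arrays were a custom Agilent SurePrint G3 4x180k design of double-stranded ~60-nt oligonucleotides with ~44,000 test sequences in quadruplicate, probed with nuclear extracts of COS-7 cells transiently expressing a human HNF4α isoform. Scans were made at 2-µm resolution on an Agilent G2565CA scanner.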

Sequence	binding signal [log2 normalized intensity]
ACTGCTTACCCTGCAGTGTGACCTTTGCCTGCCTAGGGAGATTAGAGTATCGGTCGA	7.83
ATATCCTGACTGCTGACCTTTAAGCCTATAGCCTAGGGAGATTAGAGTATCGGTCGA	3.85
CTTTGTTTACTTAACCTTTGATCATATGCAGCCTAGGGAGATTAGAGTATCGGTCGA	5.18
TGTCTCCAGAAATCAACCTTTGATCGTTTGGCCTAGGGAGATTAGAGTATCGGTCGA	5.83
ATTGTGATTCCTGTGATACCTTCTTTGCCTGCCTAGGGAGATTAGAGTATCGGTCGA	1.13
CCATGACCTTTGTACTAATGATTTGTAAATGCCTAGGGAGATTAGAGTATCGGTCGA	5.25
CTTATCTACTTTAAGATTTGACCCTTGGCCGCCTAGGGAGATTAGAGTATCGGTCGA	7.08
GAGGTTCCTGGAACTCTGACCTTTGCCCCCGCCTAGGGAGATTAGAGTATCGGTCGA	10.5
CACCCCCATCTATGCACTCTCACCTTGGGGGCCTAGGGAGATTAGAGTATCGGTCGA	0.591
ATGTGGTATTAACATGTAAATATGACCTTTGCCTAGGGAGATTAGAGTATCGGTCGA	7.12
CCTCGCCTATGGTATGTATGGAATGTCACTGCCTAGGGAGATTAGAGTATCGGTCGA	1.63
TTAGCTATCAGTGTTGACCTCTGGACCTCAGCCTAGGGAGATTAGAGTATCGGTCGA	6.97
CATAGCAAGAGTGACCTTTGCTCCAGTTCCGCCTAGGGAGATTAGAGTATCGGTCGA	7.45
CAACTAGGGCAAAGGTTAGCTTGGACAGAGGCCTAGGGAGATTAGAGTATCGGTCGA	2.72
CACAGCTGGACTTTGGCTGCAAAATTTGAAGCCTAGGGAGATTAGAGTATCGGTCGA	3.04
TCAGGCCATTTCACCTTTGCCCTGTCAGTCGCCTAGGGAGATTAGAGTATCGGTCGA	5.88
GGCCCATTTTCCCATGGTCTGTAGAAGGCGGCCTAGGGAGATTAGAGTATCGGTCGA	0.306
CCCTGCCACTCTTTTTTAGACTTTGACCTCGCCTAGGGAGATTAGAGTATCGGTCGA	10
CGCTCCCCGACCTCCTGCTGCAGCTCTGGGGCCTAGGGAGATTAGAGTATCGGTCGA	0.0682
TGGGGTATCAGGTGGTGATGGTGGGAGGGAGCCTAGGGAGATTAGAGTATCGGTCGA	0.113
AGCACCTGAAGAATTTGGACTTTGCACTAAGCCTAGGGAGATTAGAGTATCGGTCGA	8.43

Sequence	binding signal [log2 normalized intensity]
CACCTTCTTCCTAGGCAATCCCATGACCTTGCCTAGGGAGATTAGAGTATCGGTCGA	3.25
CACTTACAAGTGTACAAAGGTCACTTCTGTGCCTAGGGAGATTAGAGTATCGGTCGA	6.32
GAGCTTTTACCTCAAATAAAGGTCAGAGTCGCCTAGGGAGATTAGAGTATCGGTCGA	1.79
AATTCATCTCTAAGCTACTGAAAATGACCTGCCTAGGGAGATTAGAGTATCGGTCGA	3.39
AGATTTGAATATGTACATGGACTTTGAACCGCCTAGGGAGATTAGAGTATCGGTCGA	10.3
AAGAAATAAAAACAGCTGGGTTCCAAAAGGGCCTAGGGAGATTAGAGTATCGGTCGA	0.155
TCCCTTTGATATTTATCAAGATGAACTTTGGCCTAGGGAGATTAGAGTATCGGTCGA	4.93
CGGTCAGCTGCTTGACTTAGTACATGGCCTGCCTAGGGAGATTAGAGTATCGGTCGA	0.557
CTTACTTGGCATCATCAAACAAGATTTATCGCCTAGGGAGATTAGAGTATCGGTCGA	-0.732
GTTAGATTAGTGTGCAGCTTTGTGTAAAACGCCTAGGGAGATTAGAGTATCGGTCGA	0.946
TCTAAGACCCATCCCTCAGGGTCCATATCCGCCTAGGGAGATTAGAGTATCGGTCGA	2.84
TTGCATAGGCATTGTCTTGAAAGATAAAGTGCCTAGGGAGATTAGAGTATCGGTCGA	0.627
GGACTCTGGAACCATCAGGATTCCAGAGGAGCCTAGGGAGATTAGAGTATCGGTCGA	1.86
GGATGCCCTTTGACCTCTGCTTCCTGCTACGCCTAGGGAGATTAGAGTATCGGTCGA	5.58
TTGAAAGGGACTTAGAATCGAATTGTGAAAGCCTAGGGAGATTAGAGTATCGGTCGA	-0.196
GGAGAGGATGGGGACAAAGGTCAAGAAAGCGCCTAGGGAGATTAGAGTATCGGTCGA	5.86
GCCTAAGCAGGGCTAGACTTTAACCCCCTTGCCTAGGGAGATTAGAGTATCGGTCGA	5.53
CCTCCAGGGAGGGGAGAGGGGGTTAAAGGTGCCTAGGGAGATTAGAGTATCGGTCGA	1.22
TGGGCTCGGCGCTCCGCTTACTCGGCCTGGGCCTAGGGAGATTAGAGTATCGGTCGA	-0.994
TCCTGGAACTCTGACCTTTGCCCCCAGCCTGCCTAGGGAGATTAGAGTATCGGTCGA	9.67
AACATGGACTTTGTTGTTTGCCTCTGAAAAGCCTAGGGAGATTAGAGTATCGGTCGA	2.31
